# Screens: PubChem BioAssay, several laboratories
# MEKK2 WT-MEK5: raises or lowers MEK5 binding to wildtype human MEKK2 PB1 domain; Q9Y2U5; 1.1% of 290,000 active; bead flow cytometry, Alexa488-MEK5 binding to MEKK2 WT; actives lie on both sides; binding response (% of control), % at 10 µM; in the data active = binding response below about 67% or above about 130%
# MEKK2 mut-MEK5: signal of MEK5 binding to mutant human MEKK2 PB1 domain; 0.35% of 290,000 active; bead flow cytometry, Alexa488-MEK5 binding to MEKK2 mutant; AID 1530; percent response, % at 10 µM; in the data active = percent response above about 24%, passing the limit was not always enough
# dFosB act: enhances mouse delta FosB homodimer DNA binding; purified delta FosB, TAMRA-CDK5 oligo fluorescence polarization; percent of positive-control signal above neutral wells; activation, % at 25 µM; 0.99% of 340,000 active; AID 493131;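 active = mean activation above about 17%, with every replicate also reaching it, limit read from the data, passing the limit was not always enough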
# MEKK3 PB1 HTS: raises or lowers MEK5 binding to the human MEKK3 PB1 domain | Q99759 | bead-based flow cytometry, Alexa488-MEK5 binding to MEKK3; actives lie on both sides; 0 = blocked by unlabeled MEK5, 100 = vehicle | binding response (% of control), % at 10 µM | 1.4% of 290,000 active | AID 1529;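 active = binding response more than 3 SD above or below the average of its plate-row segment, actives on both sides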;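 also: Alexa488 bead fluorescence after subtracting the streptavidin-only scavenger bead signal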
# Target sequence (Q99759 whole entry, looked up, the tested form may be a part): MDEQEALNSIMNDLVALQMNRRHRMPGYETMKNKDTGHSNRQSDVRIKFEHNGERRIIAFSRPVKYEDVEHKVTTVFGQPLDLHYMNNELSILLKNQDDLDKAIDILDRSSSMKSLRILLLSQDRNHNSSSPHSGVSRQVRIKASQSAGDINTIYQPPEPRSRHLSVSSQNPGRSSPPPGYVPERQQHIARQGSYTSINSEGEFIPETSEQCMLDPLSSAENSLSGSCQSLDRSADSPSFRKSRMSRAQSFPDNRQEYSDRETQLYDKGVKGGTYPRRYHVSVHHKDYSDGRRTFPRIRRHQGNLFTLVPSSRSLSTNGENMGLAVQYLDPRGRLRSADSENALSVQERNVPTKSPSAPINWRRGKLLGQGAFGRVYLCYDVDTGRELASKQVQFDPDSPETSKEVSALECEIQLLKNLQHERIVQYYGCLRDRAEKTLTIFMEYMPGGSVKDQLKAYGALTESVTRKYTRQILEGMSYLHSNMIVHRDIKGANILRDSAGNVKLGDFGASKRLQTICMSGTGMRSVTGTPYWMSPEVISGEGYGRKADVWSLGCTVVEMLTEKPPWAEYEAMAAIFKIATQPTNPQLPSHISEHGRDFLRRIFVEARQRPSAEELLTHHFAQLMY
# FID counter: fluorescent intercalator displacement, NS3 helicase counter-screen; DNA fluorescent intercalator displacement, fluorescence; inhibition, % at 7.9 µM; 0.17% of 290,000 active; AID 1845; in the data active = inhibition above about 37%;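 also: 0% = vehicle and 100% = reference compound; higher means more ethidium bromide displaced from hairpin DNA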
# MEKK2wt confirm: raises or lowers MEK5 binding to wildtype human MEKK2, retest. shares compounds with MEKK3 PB1 HTS. bead flow cytometry, Alexa488-MEK5 binding to MEKK2 WT; actives lie on both sides. binding response (% of control), % at 10 µM. 2.4% of 5,900 active; in the data active = binding response below about 16% or above about 210%; inactive = in between
# MEKK2mut confirm: signal of MEK5 binding to mutant human MEKK2, retest; bead flow cytometry, Alexa488-MEK5 binding to MEKK2 mutant; percent response, % at 10 µM; shares compounds with MEKK3 PB1 HTS; 2% of 5,900 active; in the data active = percent response mostly above about 71%, no sharp cut-off; inactive = mostly below about 38%;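 also: higher means compound restores mutant binding toward wildtype level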
# MEKK3 confirm: MEKK3-MEK5 PB1 inhibition, single concentration confirmation; shares compounds with MEKK3 PB1 HTS; bead flow cytometry, Alexa488-MEK5 binding to MEKK3; active compounds read low; binding response (% of control), % at 10 µM; 1.8% of 5,900 active;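 active = binding response below 72% of control, or above a set upper limit, though filed actives all read lower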;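 also: 100% = DMSO only wells and 0% = binding blocked by excess unlabeled MEK5; lower values mean stronger disruption of MEK5 binding to MEKK3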
# Numbers without * were called inactive; u = inconclusive; x = not tested or not shown; [ ] = dose if it differs, or a comment. Most compounds without a hit are left out; they make up all but 2.9% or so of the library.
SMILES,MEKK2 WT-MEK5,MEKK2 mut-MEK5,dFosB act,MEKK3 PB1 HTS,FID counter,MEKK2wt confirm,MEKK2mut confirm,MEKK3 confirm
CCn1c(SCC(=O)N=Nc2c(O)[nH]c3ccccc23)nc2ccccc21,101,1,-4,145*,-2,105,7,107
O=S(=O)(Cc1ccccc1)N1CCC(N2CCN(c3ccccc3)CC2)CC1,117,5,3,133*,-2,111,4,104
COc1cccc(/C=C/C(=O)OCC(=O)N2CCCC2)c1OC,x,x,6,x,x,x,x,x
CCCCOC(=O)c1ccc(NC(=O)C(=O)NCc2ccncc2)cc1,107,8,8,96,-15,x,x,x
COCCn1c(C)cc(/C=C(\C#N)C(=O)OCC(=O)N(C)c2c(N)n(Cc3ccccc3)c(=O)[nH]c2=O)c1C,x,x,-2,x,x,x,x,x
O=C(Nc1ccc(Cl)cc1C(=O)NCC1CCCO1)c1ccc(Cl)cc1Cl (configuration not stated),107,17,-14,114,-6,x,x,x
Cc1n[nH]c(=S)n(/N=C/c2cccs2)c1=O,103,6,-2,102,-1,x,x,x
Cc1cc(NS(=O)(=O)c2ccc(NC(=O)CSc3nnc(-c4ccco4)n3N)cc2)nc(C)n1,114,19,-1,99,-3,x,x,x
COC(=O)CCC(=O)OC1(C)C(=O)C2=CN(c3ccccc3)C(c3ccc(OC)cc3)=CC2=C(Br)C1=O (configuration not stated),-5.0*,5,-18,75*[inhibitor],x,89,-4,91
Cc1ccc(-c2csc(NCCn3c(C(F)(F)F)nc4ccccc43)n2)cc1,94,-4,-2,98,-19,x,x,x
C/C(=N\NC(=O)Cc1c(C)[nH][nH]c1=O)c1cccc(Br)c1,50,-12,-8,49*[inhibitor],-1,98,-6,100
C#CCOCCOCCOCCNc1nc(N2CCN(C(=O)[C@H]([C@@H](C)CC)n3cc([C@@H](N)Cc4ccc(O)cc4)nn3)CC2)nc(N2CCN(C(=O)[C@H](Cc3ccc(O)cc3)n3cc([C@@H](N)CC(C)C)nn3)CC2)n1,181*,50,u,114,36,118,8,101
Cc1cccc2cc(-c3nc4c(C)cccn4c3NCc3ccco3)c(=O)[nH]c12,102,-2,-2,103,-14,x,x,x
COc1cc(CN(CCN(C)C)Cc2ccccc2)ccc1OCc1ccccc1,138*,10,-8,106,28,126,14,106
NC(N)=N/N=C/c1ccc(Cl)cc1Cl,155*,42,-8,129*,9,122,18,108
Cc1ccc(NC(=S)N(CCN2CCCCC2)Cc2ccco2)cc1,96,-3,-2,91,16,x,x,x
CN(CC(=O)NCc1ccccc1)S(=O)(=O)c1cnc[nH]1,108,6,4,105,-3,x,x,x
Cc1[nH]n(-c2ccc(F)cc2)c(=O)c1C=Nc1ccc(S(=O)(=O)N(C)C)cc1,11*[inhibitor],13,-2,97,0,102,6,101
CCOc1ccc(-n2cc(C(=O)NC(C)C)c3cc(OC)c(OC)cc3c2=O)cc1,98,-2,-16,100,-33,x,x,x
CC(OC(=O)/C(C#N)=C/c1ccc(N(C)C)cc1)C(=O)N(C)c1ccccc1 (configuration not stated),x,x,6,x,x,x,x,x
CCN1C(=O)[C@@H]2[C@H](C1=O)[C@@H]1C(=O)Nc3ccccc3C(=O)N1[C@@H]2c1cccc(C)c1,x,x,4,x,x,x,x,x
CS/C(N)=N/N=C/c1cc(Br)cc(Br)c1O,128,26,3,129*,12,100,2,100
CN(C)CCCN(C(=O)c1ccco1)c1nc2ccc(F)cc2s1,104,2,-14,102,6,x,x,x
CCOC(=O)c1ccc(NC(=O)C(=O)NCc2ccncc2)cc1,24*[inhibitor],-15,-11,19*[inhibitor],-16,111,12,104
S=C(NCCN1CCOCC1)Nc1ccc(Nc2ccccc2)cc1,106,2,7,103,-1,x,x,x
SMILES,MEKK2 WT-MEK5,MEKK2 mut-MEK5,dFosB act,MEKK3 PB1 HTS,FID counter,MEKK2wt confirm,MEKK2mut confirm,MEKK3 confirm
O=C(Nc1ccccc1N1CCOCC1)c1ccc2ccccc2c1,101,-6,-10,105,-30,x,x,x
Cc1cc(N)ccc1N1CCCC1,94,6,-11,71*[inhibitor],6,99,2,91
Cc1cc(=O)oc2ccc(OCC(=O)NCc3ccco3)cc12,98,-1,-1,102,-6,x,x,x
COc1ccc(OC)c(NC(=O)CSc2nnc(-c3cnccn3)n2C)c1,97,4,1,100,-24,x,x,x
Cc1c(NS(=O)(=O)c2ccccc2)c(=O)n(-c2ccccc2)n1C,124,7,5,126*,-4,92,-8,97
CCN(CC)c1ccc(NC(=O)c2cccnc2)cc1,134*,13,2,110,6,96,-4,99
Cc1ccc(-n2cnc3scc(-c4cccs4)c3c2=O)cc1,106,-7,2,89,-4,x,x,x
CCOC(=O)c1c(C)oc2cc(Cl)c(O)c(CN(C)C)c12,131,27,-11,128*,3,108,11,106
CC(C)C(C)(C#N)NC(=O)CN1C(=O)NC2(CCCc3ccccc32)C1=O (configuration not stated),100,-2,7,99,-11,x,x,x
COc1cc(/C=N/OCC(=O)Nc2ccc(OC(F)F)cc2)ccc1OCc1ccccc1,108,-1,-4,135*,-22,99,-7,101
CC(C)(C)c1n[nH]c(=S)n(/N=C/c2cccs2)c1=O,109,0,-13,147*,-9,104,15,104
CCOC(=O)c1cn(Cc2ccccc2)nn1,101,0,-3,131*,-3,100,-3,105
Cn1cccc1-c1nc2ccc(NC(=O)c3ccco3)cc2[nH]1,104,-2,-5,103,0,x,x,x
CN1CCC/C1=C/C=C1\SC(=S)NC1=O,112,1,3,151*,7,103,-2,105
Nc1nc(Nc2ccc(Cl)cc2)nc2ccccc12,126,8,9,103,22,x,x,x
N#CCCNC(=O)Cn1c(COc2ccc(Cl)cc2)nc2ccccc21,108,1,-8,143*,-5,96,0,97
CCOC(=O)C1=C(CC)OC(N)=C(C#N)C1c1ccc(OC)c(C)c1OC (configuration not stated),2.0*[inhibitor],-13,-3,2.0*[inhibitor],-18,95,-2,99
